Measured values published in publication PMC9838217, “Structure of SALL4 zinc finger domain reveals link between AT-rich DNA binding and Okihiro syndrome”.
Substitutions are numbered along the chain they refer to.

What was measured:
Test in all cases: HT-SELEX; high values mean tight binding
Conditions in all cases: protein: recombinant; vector His6-GST; dsDNA, one strand shown
[1] = biological target: T1, SALL4 ZFC4 WT (HT-SELEX) (Mus musculus, UniProt Q8BX22 870-940)
T1 sequence: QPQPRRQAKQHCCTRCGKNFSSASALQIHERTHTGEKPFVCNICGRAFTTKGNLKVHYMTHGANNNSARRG
Outline: (§1)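 Binding signal is expressed as fold change in each canonical k-mer's read fraction over the initial random library. To obtain it, 1 µg of purified recombinant mouse SALL4 zinc finger cluster 4 (residues 870–940) was incubated for 10 min at room temperature with library DNA (1.5 µg first cycle, 200 ng later cycles) in 100 µl of 10 mM Tris–HCl pH 7.5, 50 mM NaCl, poly(dI-dC) and DTT. Ni2+ bead-captured complexes went through washing, PCR amplification and reselection for up to 6 cycles, in triplicate, before MiSeq sequencing and scanning for 6-mers.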

[2] = biological target: T2, SALL4 ZFC4 R900W (HT-SELEX) (Mus musculus, UniProt Q8BX22 870-940, R900W)
T2 sequence: T1 sequence with R31W
Outline: as §1

[3] = biological target: T3, SALL4 ZFC4 G921D (HT-SELEX) (Mus musculus, UniProt Q8BX22 870-940, G921D)
T3 sequence: T1 sequence with G52D
Outline: as §1

Row | Sequence | binding signal [1] [fold-change vs cycle 0] | binding signal [2] [fold-change vs cycle 0] | binding signal [3] [fold-change vs cycle 0]
1 | ATTGTA | 2.07 ± 0.0871 | 2.03 ± 0.111 | 1.79 ± 0.162
2 | CATATA | 2.3 ± 0.215 | 1.91 ± 0.115 | 1.71 ± 0.163
3 | ACCCCT | 0.522 ± 0.0409 | 0.619 ± 0.0154 | 0.676 ± 0.0257
4 | AAATTG | 1.6 ± 0.125 | 1.53 ± 0.0609 | 1.48 ± 0.0586
5 | GATTTA | 1.94 ± 0.0986 | 1.84 ± 0.0979 | 1.71 ± 0.128
6 | AACTCT | 1.39 ± 0.0293 | 1.52 ± 0.0171 | 1.47 ± 0.0843
7 | CTTCGA | 0.707 ± 0.0176 | 0.789 ± 0.0144 | 0.875 ± 0.0344
8 | GGTCTA | 0.681 ± 0.0386 | 0.794 ± 0.0243 | 0.8869 ± 0.005
9 | ACGTCT | 0.744 ± 0.0352 | 0.85 ± 0.0392 | 0.941 ± 0.0281
10 | CAGTGC | 0.318 ± 0.0186 | 0.355 ± 0.00797 | 0.491 ± 0.0442
11 | CTAATC | 1.38 ± 0.0603 | 1.55 ± 0.0541 | 1.43 ± 0.0842
12 | AACAGT | 1.28 ± 0.0479 | 1.41 ± 0.0726 | 1.35 ± 0.0692
13 | CGCTTA | 0.535 ± 0.019 | 0.58 ± 0.0258 | 0.684 ± 0.061
14 | AGTTCG | 0.647 ± 0.0383 | 0.741 ± 0.0101 | 0.828 ± 0.0183
15 | ACACAA | 1.07 ± 0.0495 | 1.2 ± 0.0676 | 1.19 ± 0.0605
16 | ATCCAC | 0.828 ± 0.0223 | 0.953 ± 0.0135 | 0.986 ± 0.0515
17 | ACTAAA | 1.81 ± 0.0352 | 1.9 ± 0.121 | 1.69 ± 0.128
18 | CTCAAC | 0.775 ± 0.0132 | 0.9089 ± 0.00888 | 0.928 ± 0.0107
19 | ACGTTA | 1.26 ± 0.034 | 1.37 ± 0.0435 | 1.29 ± 0.0362
20 | AATGTG | 1.15 ± 0.0171 | 1.23 ± 0.0476 | 1.25 ± 0.0281

Row | Sequence | binding signal [1] [fold-change vs cycle 0] | binding signal [2] [fold-change vs cycle 0] | binding signal [3] [fold-change vs cycle 0]
21 | AGTCCG | 0.333 ± 0.0345 | 0.404 ± 0.0391 | 0.533 ± 0.0458
22 | GTGGGA | 0.413 ± 0.0385 | 0.478 ± 0.0252 | 0.567 ± 0.0443
23 | CCAGAG | 0.463 ± 0.0303 | 0.544 ± 0.0428 | 0.625 ± 0.0553
24 | AAGGAC | 0.805 ± 0.0174 | 0.941 ± 0.0375 | 0.9757 ± 0.00429
25 | GGGTAC | 0.482 ± 0.0239 | 0.556 ± 0.011 | 0.641 ± 0.0594
26 | ATTAGA | 2.12 ± 0.0407 | 2.08 ± 0.0537 | 1.85 ± 0.125
27 | TCGCAA | 0.451 ± 0.0135 | 0.483 ± 0.00786 | 0.616 ± 0.0634
28 | GACATA | 1.19 ± 0.0463 | 1.28 ± 0.0199 | 1.25 ± 0.0289
29 | CTTCTC | 0.952 ± 0.0502 | 1.11 ± 0.0917 | 1.07 ± 0.0618
30 | ACATAA | 2.21 ± 0.177 | 1.96 ± 0.0742 | 1.75 ± 0.158
31 | AAAGTG | 1.1 ± 0.0306 | 1.23 ± 0.0192 | 1.22 ± 0.0345
32 | AGTCGA | 0.617 ± 0.0356 | 0.697 ± 0.0314 | 0.807 ± 0.0559
33 | AACCCT | 0.85 ± 0.042 | 0.958 ± 0.0297 | 0.971 ± 0.0387
34 | CAGCTG | 0.312 ± 0.0432 | 0.397 ± 0.0183 | 0.499 ± 0.0395
35 | AGAGAA | 1.42 ± 0.0467 | 1.64 ± 0.0726 | 1.46 ± 0.11
36 | CCTAGA | 0.844 ± 0.0425 | 0.937 ± 0.0552 | 0.97 ± 0.04
37 | GCAAAC | 0.54 ± 0.031 | 0.598 ± 0.00737 | 0.718 ± 0.0549
38 | CGTATA | 1.19 ± 0.0262 | 1.2 ± 0.0145 | 1.18 ± 0.0335
39 | CCACAA | 0.612 ± 0.0144 | 0.71 ± 0.0271 | 0.759 ± 0.0161
40 | CAAAGG | 0.765 ± 0.046 | 0.898 ± 0.0341 | 0.935 ± 0.0222

Row | Sequence | binding signal [1] [fold-change vs cycle 0] | binding signal [2] [fold-change vs cycle 0] | binding signal [3] [fold-change vs cycle 0]
41 | GATAAC | 1.49 ± 0.117 | 1.52 ± 0.136 | 1.44 ± 0.166
42 | CCTGTC | 0.437 ± 0.00717 | 0.533 ± 0.0129 | 0.619 ± 0.0538
43 | CACATC | 0.757 ± 0.0342 | 0.861 ± 0.0321 | 0.929 ± 0.0433
44 | AAACCC | 0.691 ± 0.0592 | 0.77 ± 0.0294 | 0.845 ± 0.0633
45 | GGACTA | 0.732 ± 0.0464 | 0.855 ± 0.0609 | 0.897 ± 0.0585
46 | CCCTTA | 0.943 ± 0.0612 | 1.06 ± 0.0532 | 1.02 ± 0.0595
47 | GTTGCA | 0.582 ± 0.0571 | 0.661 ± 0.0273 | 0.75 ± 0.0252
48 | ACATAC | 1.3 ± 0.0628 | 1.4 ± 0.0493 | 1.33 ± 0.0922
49 | GAGCTA | 0.677 ± 0.0225 | 0.747 ± 0.0353 | 0.858 ± 0.0136
50 | AAATAG | 1.7 ± 0.0926 | 1.74 ± 0.095 | 1.58 ± 0.0914
51 | ACTTAA | 1.95 ± 0.0715 | 2.12 ± 0.103 | 1.85 ± 0.222
52 | GACGTA | 0.666 ± 0.0264 | 0.752 ± 0.0315 | 0.823 ± 0.0398
53 | CATGGA | 0.865 ± 0.0271 | 0.95 ± 0.0312 | 0.985 ± 0.0405
54 | CCTGCA | 0.34 ± 0.0217 | 0.407 ± 0.0271 | 0.515 ± 0.0759
55 | GTATTA | 2.23 ± 0.186 | 1.98 ± 0.125 | 1.76 ± 0.141
56 | ATATGC | 1.17 ± 0.106 | 1.07 ± 0.0294 | 1.13 ± 0.0399
57 | ATACCG | 0.646 ± 0.0192 | 0.699 ± 0.038 | 0.799 ± 0.0271
58 | ATCTGA | 1.33 ± 0.0639 | 1.39 ± 0.0686 | 1.35 ± 0.119
59 | ATGGGA | 0.904 ± 0.0547 | 0.99 ± 0.053 | 0.966 ± 0.0349
60 | GTGATA | 1.42 ± 0.0582 | 1.47 ± 0.0649 | 1.39 ± 0.0928
